In the supplement of paper PMC6555819:

Each sequence was assayed on VDR:RXRa (NR concentration 270 nM, RXRa partner concentration 90 nM) (assay: PBM binding z-score (relative to random genomic background probes); higher = stronger binding; sequences stand for … in GC…GCGATTGACAGCGTAGAATGAAGG).
Method: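 Protein-binding microarray (Agilent 4x180K custom design, double-stranded 60-nt probes: 5' GC cap, 34-nt variable region, 24-nt constant primer region; full probe sequence given). Purified or IVT nuclear receptor:RXRα heterodimers (3:1 NR:RXRα, mostly 270:90 nM) or homodimers were incubated for 1 h in PBS with 2% milk and no ligand, then detected with Alexa488 antibodies. Fluorescence from o1-orientation probes (~5 replicates averaged) was converted to z-scores against 500 random hg19 background probes. Variable regions are seed direct-repeat (DR0–DR5) sites, all their single-nucleotide variants and half-site ablations.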

Row | Sequence | PBM binding z-score
1 | AGTCGAAGTTCACTAGGTAACGTAAGATTCAGCT | 2.44
2 | TCATATAGGTATATGCTAGGTGAAAGTCCGATCT | 0.832
3 | CCTTACGGGTCACTGACAGGTTGTAGCATTTGGA | 3.34
4 | CCTAGCAGGCAAGGGTCACTCAAGCATTTCGCTT | 2.81
5 | CCTACTGGCCCAAAGGTCATTGATTCCAATGCTC | 4.28
6 | TTACCAAGGCGAAAGGTCGTTGATGCACGCCTTG | 1.65
7 | CCTACTGGGACACGAAAGGTCATTGATTCAGTGA | 4.06
8 | ACAATGAGGTTATTAAGATCAGGGAATTGCGGTC | 2.56
9 | ATTTCTAGGTAAAAGTTCAGTGAATCCCGAGGAT | 1.77
10 | TTACCAAGGTGAGCTTAGGTCGTTGATCCAACTC | 0.561
11 | TCTCGGAGGACACGAAAGATCAGAGCTCGACATC | 0.0612
12 | CCTACTGGGGCAAGGTTACCATAACGCACAGCCA | 0.252
13 | ATCGAAAGGTCGTGAGCTGAGTATACAGAAAGGC | 2.95
14 | CCTACTGGGCCATTCAGAGATCATTGATCATATG | -0.415
15 | CTCGAAAGGTCGGTTGAGGTGAGTATTCGGATAA | 2.16
16 | ACTAGCAGTCCAAGGGTCACTCAAGATTAGTCCG | 2.86
17 | AGAACGAGGGCACGCTGAGTGGATAGCAGAGTAG | 0.617
18 | GGAACGAGGGCAAGTTGAAAGCAGAGTTTGATGG | 0.74
19 | ACAGACAGGTCATGAAGGTAACTCAGGCTATCAT | 4.55
20 | TAGCCTAGGTCATTCAGGGACCAGTATAGAAAGC | 2.57

Row | Sequence | PBM binding z-score
21 | AATACAGGGTCACTAGGCCTGAGTAGGTACGAAT | 3.84
22 | TGTCAAAGTTCAAAGTTAACGTAAGTATCCACAC | 4.57
23 | CAAACTAGGTCACGAAGGGTCAAAGTCGAATGAC | 6.99
24 | ATACCAAGGTGATCGTGAGGTGGTTGATACTAAC | -0.0231
25 | TCTTGTATATCAAAGGTTAAGAAAGCCGAAGCCT | 1.91
26 | AGTCAAAGTTCATCTAGGTAAGGTAAGATATGCT | 4.6
27 | CCGACTGGGGCATAGGTTACCATACTCAGTACGA | -0.0526
28 | GCTGCTAGGTCAACTGATGGTCAGCCAAAGCTCG | 1.58
29 | GCTCGGAAGACAAGGTCAGAGCTTTGTCCGTAGA | 0.859
30 | ACTAGTTGGTCAGTTGAGGTCACACACAATTCGG | 4.65
31 | AAAGACAGGTGATGAAGGTAACTCAGGCTATCAT | 0.521
32 | TATACAGGGTCAAAGGCAAGAGTACGAATGTCGA | 4.61
33 | GCTAGTTGGTCAGTAATAGGTCACACACCGGTCG | 1.73
34 | AGAATGAGGTTAAGATCAGGGTAACAGAATACAT | 2
35 | GATACAGGGTCAGCTAGAGGCCAGAGCATGGAAA | 3.04
36 | TAGCCTGGGTCATGCGGGCCAGTATAGTGTCGGC | 3.07
37 | CCTAGTTAGTCAGGAGGTCACACACCGGATATGA | 3.97
38 | GTACCAAAGTGAATAGGTCGTTGATGAGTAGGCG | 0.0078
39 | CCGAGTAGGTTGTGGGGCATTCAGGCAACGGTGA | -0.367
40 | GCTTACGGGGCAAAGGTTATAGCATGAATAGAAT | 2.08
